Results from the supplement of paper PMC10849652.
Targets with a hit are over-represented here; the source holds about 8,800 in all. About 0.5% of all pairs of compound and target were hits. A number with no mark means an inactive call.

Assays:
Assay in all cases: log2 fold change, soluble protein after heating vs DMSO (PISA); higher = thermal stabilisation; K562 lysate, 10 uM; active = over 0.2 and 3.5 SD of the protein, either way, in both replicates (recomputed)
[1] = compound: C#Cc1cccc(Nc2ncnc3cc(OCCOC)c(OCCOC)cc23)c1 [erlotinib]
Summary of the method: (§1)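 Thermal stability, expressed as log-two fold change relative to solvent controls, is given from duplicates. Crude K562 extract in PBS pH 7.4 with 1 mM MgCl2, at 1 mg/mL protein, was treated with 10 μM compound for 30 min and heated in aliquots for 3 min across 48°C-58°C. After pooling, adjustment to 0.5% NP-40 at 4°C and centrifugation at 21,000xg for 90 min, supernatant protein was measured by TMTpro 16plex LC-MS/MS with channel sums equalised.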

[2] = compound: C/C(=N\NC(=O)C1=CC(=CC=C1)S(=O)(=O)N2CCOCC2)/C3=C(C=CC(=C3)Cl)O
Summary of the method: as §1

[3] = compound: C1=CC(=CC=C1C2=NC3=C(N2)C=C(C=C3)C(=O)N)OC4=CC=C(C=C4)Cl
Summary of the method: as §1

[4] = compound: C1=CC2=C(C=CC(=C2)/C=C\3/C(=O)NC(=NCC4=CC=CS4)S3)N=C1
Summary of the method: as §1

[5] = compound: C1=CC2=NC=CN=C2C=C1/C=C/3\C(=O)NC(=O)S3
Summary of the method: as §1

[6] = compound: C1=CC=C(C=C1)C2=NC(=C(N2)C3=CC=NC=C3)C4=CC(=C(C=C4)Cl)O
Summary of the method: as §1

[7] = compound: C1=CC=C2C(=C1)C3=NNC4=CC=CC(=C43)C2=O
Summary of the method: as §1

[8] = compound: C1CCN(C1)C(=O)NC2=CC=CC(=C2)NC3=NC=C(C(=N3)NCCC4=CN=CN4)Br
Summary of the method: as §1

[9] = compound: C1CN(CCC1(CC2=CC=C(C=C2)Cl)N)C3=NC=NC4=C3C=CN4
Summary of the method: as §1

[10] = compound: C1COCCN1CCN2C3=CC=CC=C3N=C2NC(=O)C4=CC(=CC=C4)[N+](=O)[O-] [IRAK-1-4 Inhibitor I]
Summary of the method: as §1

[11] = compound: C=CC(=O)N1CCC[C@@H](n2nc(-c3ccc(Oc4ccccc4)cc3)c3c(N)ncnc32)C1 [ibrutinib]
Summary of the method: as §1

[12] = compound: CC(=O)c1cnc2ccc(-c3cc(Cl)c(O)c(Cl)c3)nc2c1N[C@H]1CC[C@H](CN(C)C)CC1
Summary of the method: as §1

[13] = compound: CC(C)(C)Cn1c(N)nc2ccc(-c3[nH]c(C(C)(C)C)nc3-c3ccc(F)cc3)nc21 [ralimetinib]
Summary of the method: as §1

[14] = compound: CC(C)(O)CC(=O)NCCn1ccc2ncnc(Nc3ccc(Oc4cccc(C(F)(F)F)c4)c(Cl)c3)c21
Summary of the method: as §1

[15] = compound: CC(C)C1=C2N=C(C=C(N2N=C1)NCC3=CC=CC=C3)NCCCCCCN
Summary of the method: as §1

[16] = compound: CC1=C(C(CC(=O)N1)C2=CC=C(C=C2)C(F)(F)F)C(=O)NC3=C(C=C4C(=C3)C=NN4)F
Summary of the method: as §1

[17] = compound: CC1=C(C2=C(C=C1)C(=O)C3=CC=CC=C3N2CCCN)C
Summary of the method: as §1

[18] = compound: CC1=C(C=C(C=C1)NC(=O)C2=CC(=CC=C2)C(C)(C)C#N)NC3=CC4=C(C=C3)N=CN(C4=O)C
Summary of the method: as §1

[19] = compound: CC1=C(C=C(C=C1)NC(=O)C2=CC(=CC=C2)N(C)C)NC(=O)C3=CC=C(C=C3)O
Summary of the method: as §1

[20] = compound: CC1=CC=C(C=C1)SC2=C3C=C(SC3=CN=C2)C(=O)N
Summary of the method: as §1

Sequence of UniProt Q8NI36 (Q8NI36 whole entry, looked up): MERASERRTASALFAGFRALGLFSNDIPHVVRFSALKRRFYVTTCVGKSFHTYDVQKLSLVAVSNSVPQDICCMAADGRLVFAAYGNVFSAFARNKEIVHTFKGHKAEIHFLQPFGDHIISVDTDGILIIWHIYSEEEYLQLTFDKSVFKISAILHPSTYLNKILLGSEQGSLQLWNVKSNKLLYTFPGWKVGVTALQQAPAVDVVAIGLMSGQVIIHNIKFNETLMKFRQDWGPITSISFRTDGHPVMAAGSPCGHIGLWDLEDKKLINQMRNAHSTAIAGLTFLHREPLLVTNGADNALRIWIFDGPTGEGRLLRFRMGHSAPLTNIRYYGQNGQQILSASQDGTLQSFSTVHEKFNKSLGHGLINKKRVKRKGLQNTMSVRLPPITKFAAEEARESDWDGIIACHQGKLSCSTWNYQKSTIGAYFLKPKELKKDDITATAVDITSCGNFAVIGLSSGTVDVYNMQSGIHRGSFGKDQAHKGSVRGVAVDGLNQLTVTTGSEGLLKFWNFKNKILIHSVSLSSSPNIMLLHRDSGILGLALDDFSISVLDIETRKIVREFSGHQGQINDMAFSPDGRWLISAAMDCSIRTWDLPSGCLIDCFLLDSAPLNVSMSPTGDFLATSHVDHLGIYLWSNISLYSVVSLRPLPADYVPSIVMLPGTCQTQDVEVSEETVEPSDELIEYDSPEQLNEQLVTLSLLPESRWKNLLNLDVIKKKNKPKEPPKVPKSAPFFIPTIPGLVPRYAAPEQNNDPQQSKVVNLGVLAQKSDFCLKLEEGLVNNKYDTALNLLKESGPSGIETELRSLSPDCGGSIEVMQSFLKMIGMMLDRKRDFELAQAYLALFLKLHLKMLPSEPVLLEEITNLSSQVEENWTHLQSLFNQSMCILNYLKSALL
Sequence of UniProt P40818 (P40818 whole entry, looked up): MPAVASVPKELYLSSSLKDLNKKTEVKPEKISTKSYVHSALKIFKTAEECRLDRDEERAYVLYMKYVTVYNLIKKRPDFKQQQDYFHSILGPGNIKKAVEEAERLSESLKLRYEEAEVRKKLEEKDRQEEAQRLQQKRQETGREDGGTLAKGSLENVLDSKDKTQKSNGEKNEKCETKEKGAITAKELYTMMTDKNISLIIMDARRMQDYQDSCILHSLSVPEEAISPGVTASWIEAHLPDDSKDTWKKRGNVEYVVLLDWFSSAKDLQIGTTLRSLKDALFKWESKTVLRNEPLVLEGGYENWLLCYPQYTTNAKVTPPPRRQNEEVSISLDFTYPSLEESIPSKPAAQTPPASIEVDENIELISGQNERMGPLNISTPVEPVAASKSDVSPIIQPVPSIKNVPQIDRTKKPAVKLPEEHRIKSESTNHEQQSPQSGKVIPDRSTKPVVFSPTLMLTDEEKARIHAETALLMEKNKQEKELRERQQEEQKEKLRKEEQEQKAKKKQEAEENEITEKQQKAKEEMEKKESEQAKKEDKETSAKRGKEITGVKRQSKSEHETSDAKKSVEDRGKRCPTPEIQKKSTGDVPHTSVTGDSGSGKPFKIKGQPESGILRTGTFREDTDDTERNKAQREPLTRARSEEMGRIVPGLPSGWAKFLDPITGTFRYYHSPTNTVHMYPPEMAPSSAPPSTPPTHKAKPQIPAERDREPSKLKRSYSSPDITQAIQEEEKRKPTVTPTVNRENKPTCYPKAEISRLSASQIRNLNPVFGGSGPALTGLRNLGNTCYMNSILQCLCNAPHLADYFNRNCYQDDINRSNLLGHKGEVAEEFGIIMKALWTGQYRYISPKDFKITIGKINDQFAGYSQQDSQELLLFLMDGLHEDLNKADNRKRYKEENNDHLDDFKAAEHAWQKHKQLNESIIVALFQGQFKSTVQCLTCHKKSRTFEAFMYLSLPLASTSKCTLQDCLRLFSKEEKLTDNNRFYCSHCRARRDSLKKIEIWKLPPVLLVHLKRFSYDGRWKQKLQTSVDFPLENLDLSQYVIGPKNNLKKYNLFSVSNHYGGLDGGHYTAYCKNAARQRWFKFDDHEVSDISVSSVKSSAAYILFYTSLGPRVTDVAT
Sequence of UniProt Q9HAV4 (Q9HAV4 whole entry, looked up): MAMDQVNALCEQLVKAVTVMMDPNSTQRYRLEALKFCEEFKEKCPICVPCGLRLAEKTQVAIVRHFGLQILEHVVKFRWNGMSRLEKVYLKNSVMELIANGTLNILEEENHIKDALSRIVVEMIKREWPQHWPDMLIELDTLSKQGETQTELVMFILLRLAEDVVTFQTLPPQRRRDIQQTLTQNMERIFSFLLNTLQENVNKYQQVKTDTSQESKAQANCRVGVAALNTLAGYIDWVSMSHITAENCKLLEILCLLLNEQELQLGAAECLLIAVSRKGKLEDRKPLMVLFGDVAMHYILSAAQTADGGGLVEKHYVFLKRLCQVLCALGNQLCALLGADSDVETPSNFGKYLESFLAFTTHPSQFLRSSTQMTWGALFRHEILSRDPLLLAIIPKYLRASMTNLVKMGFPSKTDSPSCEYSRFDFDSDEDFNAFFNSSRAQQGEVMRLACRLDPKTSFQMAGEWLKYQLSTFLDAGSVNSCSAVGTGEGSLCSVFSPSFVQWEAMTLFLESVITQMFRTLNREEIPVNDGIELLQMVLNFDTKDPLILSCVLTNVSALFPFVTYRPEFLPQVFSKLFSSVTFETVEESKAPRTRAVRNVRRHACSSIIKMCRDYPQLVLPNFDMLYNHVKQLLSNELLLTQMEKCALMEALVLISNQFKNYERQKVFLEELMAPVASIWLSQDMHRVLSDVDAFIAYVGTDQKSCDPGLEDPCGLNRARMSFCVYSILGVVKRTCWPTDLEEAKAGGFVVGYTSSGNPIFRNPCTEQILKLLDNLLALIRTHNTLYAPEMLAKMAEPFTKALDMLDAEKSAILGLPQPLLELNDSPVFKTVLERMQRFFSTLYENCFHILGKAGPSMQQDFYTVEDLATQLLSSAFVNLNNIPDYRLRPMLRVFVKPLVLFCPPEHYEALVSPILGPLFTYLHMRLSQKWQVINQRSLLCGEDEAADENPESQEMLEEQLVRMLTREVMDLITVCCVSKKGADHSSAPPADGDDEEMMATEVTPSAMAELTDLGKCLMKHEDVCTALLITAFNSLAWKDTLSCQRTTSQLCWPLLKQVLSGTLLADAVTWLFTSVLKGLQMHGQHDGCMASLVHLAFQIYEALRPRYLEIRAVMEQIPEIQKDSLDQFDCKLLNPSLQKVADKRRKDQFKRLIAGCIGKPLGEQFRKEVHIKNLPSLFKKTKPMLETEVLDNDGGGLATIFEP
Sequence of UniProt Q9NZ43 (Q9NZ43 whole entry, looked up): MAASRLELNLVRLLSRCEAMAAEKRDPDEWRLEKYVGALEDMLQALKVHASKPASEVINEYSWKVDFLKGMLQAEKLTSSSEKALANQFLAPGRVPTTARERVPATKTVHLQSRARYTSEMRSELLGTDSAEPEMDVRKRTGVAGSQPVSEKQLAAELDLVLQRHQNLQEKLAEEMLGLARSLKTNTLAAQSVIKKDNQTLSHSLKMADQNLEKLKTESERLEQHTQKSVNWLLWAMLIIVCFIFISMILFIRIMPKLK
Sequence of UniProt O75362 (O75362 whole entry, looked up): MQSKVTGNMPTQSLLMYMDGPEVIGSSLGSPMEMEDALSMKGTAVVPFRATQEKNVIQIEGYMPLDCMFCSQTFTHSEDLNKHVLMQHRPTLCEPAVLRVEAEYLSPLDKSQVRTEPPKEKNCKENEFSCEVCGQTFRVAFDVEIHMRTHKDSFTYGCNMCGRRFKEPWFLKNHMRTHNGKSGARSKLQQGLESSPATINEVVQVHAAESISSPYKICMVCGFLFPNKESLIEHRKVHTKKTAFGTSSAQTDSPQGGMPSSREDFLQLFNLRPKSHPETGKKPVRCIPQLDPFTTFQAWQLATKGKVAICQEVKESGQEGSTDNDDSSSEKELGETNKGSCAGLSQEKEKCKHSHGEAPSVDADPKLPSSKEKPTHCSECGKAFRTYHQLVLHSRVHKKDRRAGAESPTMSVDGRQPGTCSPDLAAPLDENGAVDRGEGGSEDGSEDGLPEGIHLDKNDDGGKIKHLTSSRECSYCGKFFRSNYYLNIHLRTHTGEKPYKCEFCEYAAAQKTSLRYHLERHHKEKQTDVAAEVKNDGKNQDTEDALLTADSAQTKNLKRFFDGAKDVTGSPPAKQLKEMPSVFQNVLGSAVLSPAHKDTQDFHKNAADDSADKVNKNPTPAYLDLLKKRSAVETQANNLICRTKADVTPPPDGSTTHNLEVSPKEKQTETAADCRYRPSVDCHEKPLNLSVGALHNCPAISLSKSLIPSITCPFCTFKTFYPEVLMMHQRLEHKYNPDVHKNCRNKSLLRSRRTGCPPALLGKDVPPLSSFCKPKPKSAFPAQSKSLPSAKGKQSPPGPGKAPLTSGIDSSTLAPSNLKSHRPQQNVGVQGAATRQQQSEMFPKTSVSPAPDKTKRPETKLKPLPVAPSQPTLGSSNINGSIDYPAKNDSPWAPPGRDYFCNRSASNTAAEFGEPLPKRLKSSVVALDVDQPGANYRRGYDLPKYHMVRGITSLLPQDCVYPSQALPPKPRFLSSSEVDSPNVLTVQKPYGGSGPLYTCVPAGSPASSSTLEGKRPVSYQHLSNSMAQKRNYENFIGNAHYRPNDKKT
Sequence of UniProt Q96GY0 (Q96GY0 whole entry, looked up): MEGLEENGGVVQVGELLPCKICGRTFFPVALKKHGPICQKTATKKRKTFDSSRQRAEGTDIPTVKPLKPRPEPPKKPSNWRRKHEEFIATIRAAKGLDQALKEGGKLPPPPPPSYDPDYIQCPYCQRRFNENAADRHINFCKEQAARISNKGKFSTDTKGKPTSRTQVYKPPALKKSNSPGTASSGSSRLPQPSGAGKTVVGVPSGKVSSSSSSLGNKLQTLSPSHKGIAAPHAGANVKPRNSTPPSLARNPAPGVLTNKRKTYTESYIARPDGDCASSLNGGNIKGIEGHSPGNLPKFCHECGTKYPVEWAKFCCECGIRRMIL
Sequence of UniProt O95619 (O95619 whole entry, looked up): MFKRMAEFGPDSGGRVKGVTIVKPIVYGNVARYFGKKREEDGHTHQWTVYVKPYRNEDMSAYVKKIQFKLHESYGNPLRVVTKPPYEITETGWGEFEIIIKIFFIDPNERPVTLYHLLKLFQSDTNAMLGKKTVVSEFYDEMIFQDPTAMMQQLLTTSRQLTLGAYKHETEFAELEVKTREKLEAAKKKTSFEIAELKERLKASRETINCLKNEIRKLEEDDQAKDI

Target	log2 fold change [1]	log2 fold change [2]	log2 fold change [3]	log2 fold change [4]	log2 fold change [5]	log2 fold change [6]	log2 fold change [7]	log2 fold change [8]	log2 fold change [9]	log2 fold change [10]	log2 fold change [11]	log2 fold change [12]	log2 fold change [13]	log2 fold change [14]	log2 fold change [15]	log2 fold change [16]	log2 fold change [17]	log2 fold change [18]	log2 fold change [19]	log2 fold change [20]
VPS33A (UniProt Q96AX1)	0.024	0.005	0.024	0.035	0.018	-0.006	-0.023	-0.025	0.036	0.015	0.024	-0.01	0.039	0.005	-0.003	0.008	0.013	0.013	0.043	-0.032
WDCP (UniProt Q9H6R7)	-0.06	0.091	0.079	0.018	0.024	0	-0.011	-0.022	0.002	0.024	0.021	0.021	-0.006	-0.045	-0.027	-0.023	-0.041	0	0.01	0.049
ZC2HC1A (UniProt Q96GY0)	0	-0.134	0.058	0.18	0.073	-0.043	-0.1	-0.054	0.009	-0.012	-0.029	-0.006	0.037	-0.056	-0.038	-0.016	-0.076	0.045	-0.003	0.006
XPO5 (UniProt Q9HAV4)	0.026	0.024	-0.02	0.005	0	-0.003	-0.044	0.008	0.035	-0.015	-0.041	0.003	0	-0.043	-0.039	-0.014	-0.01	-0.004	0.043	-0.01
VPS54 (UniProt Q9P1Q0)	-0.018	-0.061	0.059	-0.117	0.213	-0.044	-0.114	-0.019	-0.079	0.036	0.048	-0.059	-0.122	-0.267	-0.004	0.038	0.04	0.144	0.066	-0.037
ZNF217 (UniProt O75362)	-0.014	-0.043	0.06	-0.132	-0.004	0.027	-0.162	-0.014	0.028	0.007	-0.033	0.053	0.017	-0.014	-0.061	-0.005	-0.022	0.002	0.025	-0.031
UTP3 (UniProt Q9NQZ2)	-0.051	-1.41	-0.088	-0.063	-0.039	-0.018	0.021	-0.067	-0.09	-0.041	0.053	0.001	0.055	-0.051	-0.058	0.026	-0.123	-0.016	-0.023	-0.018
YEATS4 (UniProt O95619)	-0.017	-0.018	-0.018	0.045	-0.079	-0.013	-0.027	0.007	0.034	0.002	0.02	0.016	0.003	0.009	0.001	0.01	-0.004	0.041	-0.035	-0.039
VPS41 (UniProt P49754)	0.032	0.073	-0.029	0.062	-0.003	0.036	-0.033	-0.025	0.049	-0.008	-0.019	0.007	0.015	0.016	0.003	0.024	0.014	0.005	0.047	0.013
ZNHIT6 (UniProt Q9NWK9)	0.059	0.475	0.062	0.024	-0.007	-0.008	-0.068	0	0.014	0.003	-0.01	-0.097	-0.032	0.005	0.001	0.036	-0.02	0.032	0.018	-0.029
WDR36 (UniProt Q8NI36)	0	0.02	-0.031	0.027	-0.025	0.017	0.008	0.014	0.004	-0.049	-0.02	-0.01	0.019	-0.004	0.03	0.048	0	0.019	0.013	0.033
WDR91 (UniProt A4D1P6)	0.02	0.04	-0.019	0.038	-0.034	0.002	0.019	-0.011	-0.007	-0.013	0.05	0.011	0.026	-0.002	-0.026	-0.013	-0.009	-0.046	0.043	0.002
USE1 (UniProt Q9NZ43)	0.019	0.31 (active)	-0.026	-0.062	0	-0.038	-0.06	0.019	0.025	0.056	-0.039	-0.026	-0.095	-0.102	-0.086	0.024	-0.025	-0.007	0.007	0.027
XPNPEP1 isoform 3 (UniProt Q9NQW7)	-0.001	0.023	-0.019	0.001	-0.007	-0.005	-0.011	-0.006	0.005	0.009	0.012	-0.007	0.017	-0.026	-0.009	0.007	-0.026	-0.025	-0.005	0.002
USP8 (UniProt P40818)	-0.011	-0.034	0.026	-0.004	-0.034	0.014	-0.028	-0.014	0.006	-0.019	0.048	-0.009	0	-0.014	0.015	0.004	-0.007	-0.001	0.018	0.009
USP3 (UniProt Q9Y6I4)	-0.001	0.05	0.033	0.031	0.018	0.011	0.014	-0.037	0.035	-0.044	0.01	0.048	0.042	-0.027	0.014	0.024	0.011	-0.014	0.016	-0.025
